According to PubChem BioAssay:

These compounds were tested against Albumin (Bos taurus) (UniProt P02769) (assay: bovine serum albumin binders on microarray, profiling panel, artefact control for SMM control protein annotation, biochemical, small-molecule microarray, Alexa647 label, 635/667 nm fluorescence (AID 1118;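 also: score merges 667 nm emission intensity and signal-to-noise per printed compound spot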)). Settings: BSA-A647 binding, fluorescence 635 nm, higher = more signal.
Sequence of Albumin (Bos taurus) (P02769 whole entry, looked up): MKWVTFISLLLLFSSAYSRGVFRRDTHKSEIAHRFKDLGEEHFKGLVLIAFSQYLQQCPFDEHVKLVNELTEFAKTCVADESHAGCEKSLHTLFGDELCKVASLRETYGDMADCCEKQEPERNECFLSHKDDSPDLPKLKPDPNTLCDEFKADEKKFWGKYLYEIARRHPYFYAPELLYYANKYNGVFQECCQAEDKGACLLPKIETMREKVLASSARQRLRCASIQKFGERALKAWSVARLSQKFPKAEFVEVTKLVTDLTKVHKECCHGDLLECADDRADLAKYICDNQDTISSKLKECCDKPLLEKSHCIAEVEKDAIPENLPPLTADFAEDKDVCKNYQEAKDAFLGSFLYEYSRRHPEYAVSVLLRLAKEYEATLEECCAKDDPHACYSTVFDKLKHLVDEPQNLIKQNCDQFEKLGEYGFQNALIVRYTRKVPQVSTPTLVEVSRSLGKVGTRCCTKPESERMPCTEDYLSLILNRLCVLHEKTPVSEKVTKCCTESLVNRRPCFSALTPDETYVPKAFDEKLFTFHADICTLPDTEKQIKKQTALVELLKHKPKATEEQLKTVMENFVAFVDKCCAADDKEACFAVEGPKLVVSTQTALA

Structure (SMILES)	composite z-score
CCCCC=C[C@@H](NC(=O)c1ccc(C(F)(F)F)cc1)c1ccccc1	-0.81
CC(c1ccccc1)C(O)C1C=CC2C(=O)N(c3ccccc3)C(=O)C2N1Nc1ccc(C#N)cc1 (stereo not given)	0.976
CC(C)(C)N1CC=CC23O[C@@H]4/C=C\CCCOC(=O)C4[C@H]2C(=O)N(CCCCCCO)[C@@H]3C1=O (stereo not given in full)	0.708
COc1ccc(C(O)C2C=CC3C(=O)N(C)C(=O)C3N2Nc2ccc([N+](=O)[O-])cc2[N+](=O)[O-])cc1OCc1ccccc1 (stereo not given)	0.747
C=CC[C@]1(C(=O)N(C)C)COC(c2ccc(OCCCO)cc2)=N1	0.795
C[C@@H](OCc1ccccc1)C1NC(=O)[C@@]23C(=O)N[C@@H](Cc4ccccc4)C2[C@H](C)[C@@]2(C)O[C@H]2C3/C=C/C/C=C\CNC(=O)[C@H](Cc2ccccc2)NC1=O (stereo not given in full)	0.126
COc1ccc([Si](C)(C)[C@H]2[C@H](CCO)O[C@@]3(C(=O)N(Cc4ccc(N5CCOC5=O)cc4)c4ccccc43)[C@@H]2C)cc1	0.243
C=CCC(OC(C)=O)[C@@H]1[C@@H](N(Cc2ccc(-c3ccccc3)cc2)C(=O)c2ccc(C)cc2)c2cc(OCCCO)ccc2N1C(=O)c1ccc2ccccc2c1 (stereo not given in full)	0.608
CC(C)C(=C=CC[C@@H](O)c1cccc(OCCO)c1)CCO	0.161
COCCOC(=O)N1C(=O)[C@@]2(c3cc(C#CC4(O)CCCCCC4)ccc31)[C@H](c1ccc(OCCO)cc1)N1[C@H](c3ccccc3)[C@H](c3ccccc3)OC(=O)[C@H]1[C@@H]2C(=O)N1CCCCCCC1	0.571
Cc1ccc(F)cc1S(=O)(=O)N[C@@H]1CCN(Cc2ccc3[nH]ccc3c2)C1	-0.213
C=C(COC)/C(=C/C[C@@H](OC(C)=O)c1ccccc1OCCO)c1cc(C(=O)OC)ccc1OC	0.27
C=CCN1C(=O)[C@]2(O[C@H](CCO)[C@@H]([Si](C)(C)c3ccc(OC)cc3)[C@@H]2C)c2ccccc21	0.482
COc1ccc(CCNC(=O)[C@@H]2c3ccccc3C(=O)N(CC34CC5CC(CC(C5)C3)C4)[C@H]2c2ccc(CO)cc2)cc1	0.764
C=CCC(OC(C)=O)[C@@H]1[C@@H](N(Cc2cccc3ccccc23)C(=O)c2ccc(C)cc2)c2cc(OCCCO)ccc2N1C(=O)c1ccc2ccccc2n1 (stereo not given in full)	0.526
COCCCNC(=O)[C@@H]1c2ccccc2C(=O)N(Cc2cc(C(F)(F)F)cc(C(F)(F)F)c2)[C@H]1c1ccc(CO)cc1	-0.873
CCOC(=O)C[C@H]1[C@H](OC(=O)c2ccc(C(=O)c3ccccc3)cc2)[C@@H](NC(=O)c2ccc3ccccc3c2)c2cc(OCCCO)ccc2N1C(=O)c1ccc2ccccc2n1	0.544
C=CCN1C(=O)[C@]2(O[C@H](CCn3cc([C@H](O)c4ccccc4)nn3)[C@@H]([Si](C)(C)c3ccc(OC)cc3)[C@@H]2C)c2cc(N3C(=O)c4cccc5cccc3c45)ccc21	0.626

Structure (SMILES)	composite z-score
CN(C)CCCC[C@@H]1NC(=O)[C@H]2C[C@@H](C(=O)O)[C@@H](c3cccc(OCCO)c3)N2C1=O	-0.468
C=CCC(OC(C)=O)[C@@H]1[C@@H](N(Cc2ccc(-c3cccc(C(F)(F)F)c3)o2)C(=O)c2cccc3ccccc23)c2cc(OCCCO)ccc2N1C(=O)c1ccc2ccccc2c1 (stereo not given in full)	-0.119
C=C(COC)/C(=C/C[C@H](OC(=O)c1ccncc1)c1ccc(OCCO)cc1)c1cc(C(=O)OC)ccc1OC	0.401
COCCOC(=O)N1C(=O)[C@@]2(c3cc(C#CCC(C(=O)OC)C(=O)OC)ccc31)[C@H](C(=O)N1CCc3cc(OC)c(OC)cc3C1)[C@H]1C(=O)O[C@H](c3ccccc3)[C@H](c3ccccc3)N1[C@@H]2c1ccc(O)cc1	-0.129
Cc1ccc(S[C@]2(C(=O)NC3CC3)CC(=O)N(Cc3cc(C(F)(F)F)cc(C(F)(F)F)c3)[C@@H]2c2ccc(CO)cc2I)cc1	0.0876
COc1ccc([Si](C)(C)[C@H]2[C@H](CCn3cc([C@H](O)c4ccccc4)nn3)O[C@@]3(C(=O)N(C)c4c(Br)cc(C)cc43)[C@@H]2C)cc1	-0.628
CCCCC(O)C1C=CC2C(=O)NC(=O)C2N1Nc1ccc(Cl)cc1Cl (stereo not given)	0.891
C=CCC(OC(C)=O)[C@@H]1[C@@H](N(Cc2ccc(-c3ccccc3)cc2)C(=O)c2ccc(-c3ccccc3)cc2)c2cc(OCCCO)ccc2N1C(=O)c1ccc2ccccc2n1 (stereo not given in full)	-0.211
COc1ccc([Si](C)(C)[C@H]2[C@H](CCO)O[C@@]3(C(=O)N(Cc4ccccc4)c4ccc(N(C=O)c5ccccc5)cc43)[C@@H]2C)cc1	0.717
CN(C)CCCC[C@@H]1NC(=O)[C@H]2C[C@@H](C(=O)NCc3ccc(F)cc3)[C@@H](c3ccc(O)cc3)N2C1=O	-0.734
COC(=O)[C@@]1(Cc2ccc(F)cc2)[C@H]2c3cc(C(=O)N(C)C)n(CCO)c3C[C@H]2CN1C(=O)c1ccccc1	1.13
C=C(/C(=C/C[C@@H](OC(C)=O)c1ccccc1OCCO)c1cc(C(=O)OC)ccc1OC)C(C)C	0.344
CCCCN1CC=CC23O[C@@H]4/C=C\CCC(C)OC(=O)C4[C@H]2C(=O)N(C(C)CO)[C@@H]3C1=O (stereo not given in full)	-1.58
NCCCC[C@@H]1NC(=O)[C@H]2C[C@@H](C(=O)NCc3ccc(F)cc3)[C@@H](c3cccc(OCCO)c3)N2C1=O	-0.364
COc1cccc(C[C@H]2C[C@@H](CO[Si](C(C)C)(C(C)C)C(C)C)N3C(=O)[C@@]4(C(C)=O)O[C@@]23[C@@H]2C(=O)N(C)C(=O)[C@@H]24)c1	0.166
CC#CCO[Si](C#CCCCCCC)(C(C)C)C(C)C	-0.611
O=C1NC(=O)C2C1C=CC(C(O)c1ccc(F)cc1)N2Nc1ccccn1 (stereo not given)	0.691
